We go through 39 compounds from PubChem BioAssay (NCATS).

Each structure is given as a SMILES string. “And” between values parts separate entries of the source, which are not always exact repeats. Equal values may be shown once. Results filed as inconclusive are left out. A structure can be active in one record and inactive in another. Values without a mark were called inactive. The source made the active and inactive calls. Calls follow the shape of the dose curve; as a rule, active = well fitted cell-killing curve with a large enough effect; inconclusive = small, poorly fitted or top-dose-only effect; inactive = flat fitted curve, though single readings scatter.
% is scaled to controls: 0 for no effect and ±100 for the full control effect.

This assay in a line: Cellular viability qHTS for adrenocortical cancer (ACC) cell line SW-13 (AID 1963989). Also: nearly all actives have a fitted effect of over 65% in size.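 As to activity (max response): cells grown in serum-free medium with ITS supplement.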 The following applies: SW-13 ACC cells viability, CellTiter-Glo, 48 h; activity (max response): active compounds read low. The text has this: PI: Naris Nilubol, MD Surgical Oncology Program, National Cancer Institute (NCI) National Institute of Health (NIH), Bethesda, Maryland Adrenocortical cancer (ACC) is a rare malignancy with poor survival outcomes and few treatment options. Currently, mitotane is the only FDA-approved therapy for ACC. Although adjuvant radiation therapy is rarely utilized, it has the potential to improve survival in select cases. Through a quantitative high-throughput drug screen (qHTS), we identified auranofin (AF), a thioredoxin reductase (TXNRD) inhibitor, as a promising candidate drug. This study aims to evaluate whether AF can enhance the efficacy of radiation therapy in the treatment of ACC. Two human ACC cell lines, SW-13 and NCI-H295R, were screened using the National Center for Advancing Translational Sciences (NCATS) Pharmaceutical Collection (NPC) and the Mechanism Interrogation PlatE (MIPE) library (~4,991 compounds). CellTiter-Glo (Cat # G7570, Promega, Madison, WI) was utilized to measure cell viability. Described herein are the results of the corresponding viability assay.
PROTOCOL TABLE (as described by Inglese J, Shamu CE and Guy RK. 2007) SEQUENCE No. (e.g., 1, 2, 3, etc.); […] (e.g., Cells, Incubation, Reagent, etc.); VALUE; DESCRIPTION. 1; Cells; 5 uL; white, solid-bottom, 1536-well tissue-culture treated plates. 2; Time; overnight culture at 37C with 5% CO2. 3; Compounds and control; 23 nL; Kalypsis pin tool (Wako USA) equipped with a 1536-well pin head to transfer to the assay plates. 4; Time; 48 hours; 37C with 5% CO2. 5; Reagent; 4 uL; CellTiter-Glo luminescent substrate mix. 6; Time; 20 min at room temperature. 7; Detection; Luminescence; ViewLux plate reader NOTES (numbers refer to Sequence numbers above) 1. SW13 cells were harvested from a T175 flask and resuspended in ITS-supplemented DMEM serum-free medium at a concentration of 300 000 cells/mL. Then 5 uL of resuspended cells were dispensed into each well of white, solid-bottom, 1536-well tissue-culture-treated plates using a multidrop combi dispenser. The plates were covered with stainless steel gasket lids. 2-3. The plates were cultured overnight at 37C with 5% CO2. Twenty-three nL of compounds (eight selected concentrations from the NPC / MIPE) or positive control (10 mM stock of bortezomib) in DMSO was transferred to each well of the assay plate using a pin tool (Kalypsys, San Diego, CA, USA). The final concentration of the compounds in the 5 uL assay volume ranged from 0.5 nM to 46 uM. 4-6. After 48 hours of incubation at 37C and 5% CO2, 4 uL of CellTilter-Glo luminescent substrate mix (Promega, Madison, WI, USA) was added to each well. Then the plates were incubated for 20 minutes at room temperature. 7. After incubation, luminescence was measured using a ViewLux plate reader (PerkinElmer, Waltham, MA, USA) with a clear filter was used to measure the number of metabolically competent cells. To determine compound activity in the qHTS assay, the titration-response data for each sample was plotted and modeled by a four-parameter logistic fit yielding IC50 and efficacy (maximal response) values. […] REFERENCES: Inglese J, Shamu CE and Guy RK, Reporting data from high throughput screening of small molecule libraries, Nature Chemical Biology, 2007, 3(8): 438-441. doi.org/10.1038/nchembio0807-438.
(qHTS replaces the single test concentration by a dilution series.)
For `N#Cc1ccc(N(Cc2ccc(Br)cc2)n2cnnc2)cc1`, the activity (max response) is -0.886%.
For `CN[C@H]1CCc2cc(OC)c(OC)c(OC)c2-c2ccc(OC)c(=O)cc21`, the Potency was 0.1 µM (active).
As for `COc1cccc2c1C(=O)c1c(O)c3c(c(O)c1C2=O)C[C@@](O)(C(C)=O)C[C@@H]3O[C@H]1C[C@H](N)[C@H](O)[C@H](C)O1`, the Potency is 51.7 nM (active) and 501 nM (active).
With `O=C(NCCS(=O)(=O)c1ccc(C(F)(F)F)cn1)c1ccc(Cl)cc1`, the activity (max response) is 0.68%.
Regarding `Cn1cc(-c2nc(N[C@@H]3CCCC[C@@H]3N)c(F)c3c2C(=O)NC3)cn1`, the activity (max response) is 8.72%.
Turning to `OC[C@@H](O)[C@@H](O)[C@H](O)[C@@H](O)CO`, the activity (max response) was 3.97%.
For the compound `Cc1cccc(Nc2ccccc2C(=O)O)c1C`, the activity (max response) is 8.3%.
With `C=CC(=O)Nc1cccc(Oc2nc(Nc3ccc(N4CCN(C)CC4)c(F)c3)nc3[nH]ccc23)c1`, the Potency is 2.82 µM (active).
Turning to `Cc1ccc(-n2nc(C(C)(C)C)cc2NC(=O)Nc2ccc(OCCN3CCOCC3)c3ccccc23)cc1`, the activity (max response) is -16.6%.
Consider `C[N+](C)(C)CCCCCCCCCC[N+](C)(C)C`, for which the activity (max response) is 14.5%.
`O=c1[nH]c([C@@H]2CCCN2)nc2c1oc1ccc(Cl)cc12`: the activity (max response) was -13.8%.
As to `Cc1c(N)c(=O)n(-c2ccccc2)n1C`, the activity (max response) is -4.39%.
Regarding `NC1CCC(N[C@@H]2C[C@H]2c2ccccc2)CC1` (stereo not given in full), the activity (max response) is -23.4%.
For `FC(F)(F)C(Cl)Br` (stereo not given), the activity (max response) was -8.02%.
For the compound `Cc1cc(OCc2nnc(SC3CCCC3)n2-c2cccnc2)ccc1-c1ccc(S(C)(=O)=O)cc1`, the activity (max response) was -6.15%.
For `CCc1ccc(CCOc2ccc(CC3SC(=O)NC3=O)cc2)nc1` (stereo not given), the activity (max response) is 0.771% and -12.6%.
For `Cc1cc(Nc2ncc(Cl)c(Nc3ccccc3S(=O)(=O)C(C)C)n2)c(OC(C)C)cc1C1CCNCC1`, the Potency is 15.8 µM (active).
On to `CCCCS(=O)(=O)N[C@@H](Cc1ccc(OCCCCC2CCNCC2)cc1)C(=O)O`, for which the activity (max response) was 11.9%.
As to `CN(C)CC(C)(C)CNc1nn2c(-c3ccccc3)nnc2cc1C1CCC1`, the activity (max response) is -3.73%.
With `C=C1/C(=C\C=C2/CCC[C@]3(C)[C@@H]([C@H](C)CCCC(C)(C)O)CC[C@@H]23)C[C@@H](O)C[C@@H]1O`, the Potency was 28.2 µM (active).
Regarding `O=C1c2c(O)cc(O)cc2OC(c2ccc(O)c(O)c2)C1O` (stereo not given), the activity (max response) was -4.92%.
The same measure, in the same setting: the value for `Cc1ccsc1C(=CCCN1CCC[C@@H](C(=O)O)C1)c1sccc1C` was 0.503% and 7.63%.
On to `C[C@@]1(c2cc(-c3cncnc3)c(F)cc2F)CCSC(N)=N1`, for which the activity (max response) was -2.1%.
For the compound `CC(C)(C)NCC(O)c1ccc(O)c(CO)c1` (stereo not given), the activity (max response) was 0.289% and -0.385%.
In the case of `N[C@H]1C(O)O[C@H](CO)[C@@H](O)[C@@H]1O` (stereo not given in full), the activity (max response) is -3.76%.
Regarding `COc1ccc(N(C)c2nc(C)nc3ccccc23)cc1`, the Potency is 0.0112 µM (active).
For `C=C1C[C@@]2(O)O[C@@]3(C[C@H]2C(C)C)[C@@H](C)CC[C@@H]13`, the activity (max response) is 6.19%.
For `C[C@@H](Oc1cc(-c2cnn(C3CCNCC3)c2)cnc1N)c1c(Cl)ccc(F)c1Cl`, the Potency was 3.55 µM (active).
In the case of `Oc1cccc(O)c1`, the activity (max response) was 6.94%.
Consider `O=C1CC2(CCCC2)CC(=O)N1`, for which the activity (max response) was 11.4%.
In the case of `CCCc1ncc(C[n+]2ccccc2C)c(N)n1`, the activity (max response) was -17.3%.
`CC1CC(OC(=O)C(O)c2ccccc2)CC(C)(C)N1C` (stereo not given): the activity (max response) is 2.77%.
Still for that read-out and setting: the value for `COCC(=O)Nc1c(I)c(C(=O)NCC(O)CO)c(I)c(C(=O)N(C)CC(O)CO)c1I` (stereo not given) was -3.53%.
As to `Cc1ccc(-c2cc(C(F)(F)F)nn2-c2ccc(S(N)(=O)=O)cc2)cc1`, the activity (max response) is -6.62% and the Potency is 23.1 µM (active).
Turning to `CC1=NS(=O)(=O)c2cc(Cl)ccc2N1`, the activity (max response) was 8.23%.
Take `CC12CCC(CC1)C(C)(C)O2`: the activity (max response) is 13.8%.
On the same count and under the same terms, the value for `O=C(O)COC(=O)Cc1ccccc1Nc1c(Cl)cccc1Cl` was 7.51%.
On the same count and under the same terms, the figure for `O=C(O)Cc1ccc(OCCNC[C@H](O)c2ccccc2)cc1` is 0.46%; for `CCCCCCCCCCC(CO)CCCCCCCC` (stereo not given) it is 0.379%.
